Sampled rows, rich in hits. Any-hit rate of the full collection: about 19%.
Giardia kill = kills Giardia lamblia; Giardia lamblia trophozoite viability; actives 0.15% (n = 340,000); activity change, % at 7.66 µM, hits read low; AID 540267; in the data active = activity change below about -80%; inconclusive = between about -30% and that limit;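 note: parasites exposed to compound for two days anaerobically before the ATP read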
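Killing of trophozoites was scored by loss of ATP luminescence after a 48 hrs anaerobic exposure to compounds at 37 deg C, using 100 cells per well.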
TDP1 inh = TDP1 (human) enzyme inhibition. Potency, µM (top dose mostly 130 µM), usual class: inhibitors. Q9NUW8. actives 0.28% (n = 350,000). recombinant TDP1, AlphaScreen DNA substrate cleavage; note: nearly all actives have a fitted effect of over 40% in size
Target sequence (Q9NUW8 whole entry, looked up): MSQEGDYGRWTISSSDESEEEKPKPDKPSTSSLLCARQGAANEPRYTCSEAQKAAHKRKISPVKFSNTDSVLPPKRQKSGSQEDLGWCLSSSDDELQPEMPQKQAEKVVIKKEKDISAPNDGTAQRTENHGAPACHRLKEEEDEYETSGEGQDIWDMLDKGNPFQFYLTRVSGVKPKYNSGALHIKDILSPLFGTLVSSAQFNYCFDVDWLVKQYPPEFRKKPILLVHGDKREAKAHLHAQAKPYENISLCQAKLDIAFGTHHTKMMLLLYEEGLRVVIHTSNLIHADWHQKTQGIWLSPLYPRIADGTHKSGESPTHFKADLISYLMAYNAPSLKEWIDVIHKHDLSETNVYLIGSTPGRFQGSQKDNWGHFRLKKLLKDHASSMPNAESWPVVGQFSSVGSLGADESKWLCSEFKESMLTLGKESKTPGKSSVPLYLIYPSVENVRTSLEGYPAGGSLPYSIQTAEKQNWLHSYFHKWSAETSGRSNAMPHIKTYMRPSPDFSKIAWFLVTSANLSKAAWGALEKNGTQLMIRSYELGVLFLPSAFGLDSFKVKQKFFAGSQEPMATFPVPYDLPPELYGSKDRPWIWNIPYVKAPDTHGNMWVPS
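Recombinant E. coli-expressed Tdp1 (1 nM) preincubated with compound 15 min at RT, then 5'-biotin/3'-phosphotyrosine-FITC DNA substrate (15 nM) added for 5 min. AlphaScreen beads (10 ug/ml) added, 10 min RT; tyrosine-FITC cleavage read as signal loss.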
DT40 TDP1 no CPT = qHTS for Inhibitors of human tyrosyl-DNA phosphodiesterase 1 (TDP1): qHTS in cells in absence of CPT; DT40 Tdp1-/- hTDP1 cells, no CPT, ATP luminescence, 48 h; Potency, µM (titrated, usually from 46.2 µM), most hits filed as inhibitors; actives 15% (n = 420,000); note: nearly all actives have a fitted effect of over 55% in size
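No-CPT arm: Tdp1-/-;hTDP1 DT40 cells (400/well) plus compounds, incubated ≥48 hr at 37 °C. Readout CellTiter-Glo luminescence.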
TDP1 cell CPT = growth inhibition of DT40 Tdp1-/-;hTDP1 cells with camptothecin (screen for TDP1 inhibitors) | chicken DT40 Tdp1-/-;hTDP1 cells + 20 nM CPT, ATP luminescence, 48 h | AID 686979 | Potency, µM (series often up to 46.2 µM), usual class: inhibitors | actives 12% (n = 420,000); note: nearly all actives have a fitted effect of over 55% in size
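Chicken DT40 Tdp1-/- cells complemented with human TDP1, 400 cells/well, exposed to compounds plus 20 nM camptothecin for at least 48 h at 37 C; viability read as ATP content by CellTiter-Glo luminescence.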
IL-1B inflam inh = inhibitors of inflammasome signaling (IL-1 beta secretion). THP-1 LPS/ATP IL-1B secretion, AlphaLISA, 16 h; stronger effect = lower value. activity change, % at 57.5 µM. actives 4.7% (n = 360,000). AID 743279; in the data active = activity change below about -50%; inconclusive = mostly about -30% to -49%
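THP-1 cells pretreated 1 hr with compounds (up to 57.5 uM final), then stimulated with LPS (250 ng/mL final) plus ATP (1.25 mM final); secreted IL-1B measured by AlphaLISA after 16 hr, decreased signal indicating inhibition.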
ELG1 DNA repair = ELG1-dependent DNA repair inhibition | HEK293T ELG1-luciferase reporter, luminescence, 16 h; DNA damage induced by 5-fluorouridine | Potency, µM (highest dose often 46.1 µM), most hits filed as inhibitors | actives 2.3% (n = 330,000); note: nearly all actives have a fitted effect of over 55% in size
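5-Fluorouridine DNA damage + compound/DMSO, 2,000 cells/well, 16 h, 37 °C/5% CO2. ONE-Glo, 30 min RT, luminescence. Readout = decrease in reporter signal.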
Numbers stand for hits; n = inactive; u = inconclusive; x = no result given. Unless noted, calls come from the whole dose curve; as a rule, active = well fitted curve in the direction sought with a large enough effect; inconclusive = small, poorly fitted or top-dose-only effect, or another doubt; inactive = no such curve, though single readings can be large; an effect the other way counts as inactive or inconclusive.

SMILES | Giardia kill | TDP1 inh | DT40 TDP1 no CPT | TDP1 cell CPT | IL-1B inflam inh | ELG1 DNA repair
CCN(Cc1ccccc1)C(=O)CSc1nc(C)cc(=O)[nH]1 | n | n | n | n | n | n
CCCc1cc(=O)n2[nH]cc(-c3ccc(Cl)cc3)c2n1 | n | n | 5.8µM | 5.8µM | n | u
Cc1nc2ccccc2n1Cc1n[nH]c(=S)n1-c1ccc(Cl)cc1 | n | n | n | n | n | n
CC(C)(C)c1ccc(C(=O)Nc2cccnc2)cc1 | n | x | u | u | n | u
COc1cc(NC(=O)Cn2nnc(-c3ccc(C(F)(F)F)cc3)n2)c(C(=O)O)cc1OC | x | n | n | n | x | x
NNc1nc2sc3c(c2c(=O)n1Cc1ccccc1)CCC3 | n | x | n | n | n | n
CN(C)CCCN(C(=O)c1cc(-c2cccs2)nc2ccccc12)c1nc2c(F)cccc2s1 | n | n | n | u | -74 | n
CC(C)C[C@H]1CNC(=O)C(=O)N1CC1CCN(CCC(C)c2ccccc2)CC1 (some centres undefined) | x | x | n | n | n | x
CCOc1ccccc1C1NC(=O)NC(C)=C1C(=O)OC1CCCC1C (centres undefined) | n | n | u | n | n | n
CC(=O)c1c(C)[nH]c(C(=O)CSc2nc3ccccc3n2C)c1C | n | n | 9.2µM | 14.6µM | n | u
Clc1ccc(SCCOCCN2CCOCC2)cc1 | n | n | u | n | n | n
Cc1cccc(NC(=O)c2cc(-c3ccccn3)nc3ccccc23)c1C | n | n | 13µM | 23µM | n | u
CCc1ccc(CNC(=O)CN2C(=O)C3CCCCN3c3ccc(C(=O)N4CCCC4)cc32)cc1 (centres undefined) | x | n | u | u | x | x
COC(=O)C1C(c2ccc(N(C)C)cc2)C(C(=O)OC)S(=O)(=O)CS1(=O)=O (centres undefined) | n | n | n | n | n | n
CCOC(=O)c1c(C)oc2ncnc(Nc3ccc(CC)cc3)c12 | x | n | u | n | x | x
COc1cc(C2C(C(=O)Nc3ccccc3)=C(C)Nc3nnnn32)cc(OC)c1OC (centres undefined) | x | x | 12µM | n | x | x
Cc1ccc(CN(C)C(=O)C2CCC(=O)N(CC3CCCCC3)C2)o1 (centres undefined) | n | n | n | n | n | n
COc1ccc(/C=C/C(=O)c2cc(O)ccc2O)cc1 | x | n | 16µM | 16µM | x | x
CCCCNC(=O)CSc1nc2ccccc2nc1Cc1ccc(Cl)cc1 | x | n | n | n | x | x
COc1ccc(NC(=O)c2ccc3c(c2)n(C)c(=O)n3C)cc1 | n | n | n | n | -56 | u
O=C(/C=C/c1ccccc1Cl)Nc1ccc(-c2nnc3n2CCCCC3)cc1 | n | n | n | n | n | 18µM
Cc1ccc(NC(=S)Nc2cccc3cnccc23)c(C)c1 | n | n | u | n | n | 21µM
O=C(CC1CCCCC1)N1CCCC(c2nc(-c3ccc(S(=O)(=O)N4CCCC4)cc3)no2)C1 (centres undefined) | n | n | 16µM | 23µM | -77 | u
O=C(NCCS(=O)(=O)N1CCN(c2cccc(Cl)c2)CC1)c1ccc2c(c1)OCO2 | n | n | u | u | n | n
CNC(=O)C1CCC(Cn2c(=O)c3sccc3n(CC(=O)Nc3ccc(C)cc3C)c2=O)CC1 (centres undefined) | x | n | n | n | x | x
SMILES | Giardia kill | TDP1 inh | DT40 TDP1 no CPT | TDP1 cell CPT | IL-1B inflam inh | ELG1 DNA repair
COc1cc(C(=O)NCC(=O)NCCN2C(=O)S/C(=C\c3ccccc3Cl)C2=O)cc(OC)c1OC | n | n | 18µM | 18µM | n | n
Cc1ccc(C(=O)N2CCC(C(=O)c3ccc(F)cc3)CC2)cc1 | n | x | u | u | n | x
FC(F)(F)c1cccc(Cc2noc(CN3CCCC(OCc4ccccn4)C3)n2)c1 (centres undefined) | n | n | 23µM | 18µM | n | u
COc1ccccc1N1CCN(C(=O)c2cc(CC(C)C)on2)CC1 | x | n | u | u | x | x
CCC(C(=O)Nc1ccncc1)c1ccccc1 (centres undefined) | n | n | 16.4µM | u | n | n
CCOC(=O)CSc1ccc2nnc(CCNS(=O)(=O)c3ccc(C)cc3)n2n1 | n | n | n | n | n | n
COc1ccccc1NC(=O)Cn1nc(-c2ccc(C)cc2)c2c(c1=O)CCCC2 | x | n | u | u | x | x

Screening results deposited in PubChem BioAssay by National Center for Advancing Translational Sciences (NCATS).
